Bioassay records from PubChem.
KB-V1 MDR tox – KB-V1 MDR subline cytotoxicity. KB-V1 MDR cells viability, CellTiter-Glo, 72 h. Potency, µM (titrated, usually from 46.1 µM), actives largely listed as cytotoxic. 3.4% of 400,000 active. AID 1347076; note: % is set by controls: 0 for no effect and ±100 for the full control effect; nearly all actives have a fitted effect of over 60% in size
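KB-V1 MDR subline cells in DMEM (phenol-red free, 10% FBS) exposed to compounds in qHTS concentration series for 72 h at 37 degrees C. Viability read by CellTiter-Glo luminescence; concentration-effect curves fitted after normalization and correction.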
RORg inh – inhibitors of mouse ROR gamma transcriptional activity; P51450; Drosophila S2 Gal4-RORgamma UAS-luciferase reporter, 20 h; Potency, µM (highest dose often 53.6 µM), for the others: at the highest dose activity change, negative = inhibition, most hits filed as inhibitors; 5.4% of 310,000 active; AID 2551; note: % is set by controls: 0 for no effect and ±100 for the full control effect; nearly all actives have a fitted effect of over 60% in size
Target sequence (P51450 whole entry, looked up, the tested form may be a part): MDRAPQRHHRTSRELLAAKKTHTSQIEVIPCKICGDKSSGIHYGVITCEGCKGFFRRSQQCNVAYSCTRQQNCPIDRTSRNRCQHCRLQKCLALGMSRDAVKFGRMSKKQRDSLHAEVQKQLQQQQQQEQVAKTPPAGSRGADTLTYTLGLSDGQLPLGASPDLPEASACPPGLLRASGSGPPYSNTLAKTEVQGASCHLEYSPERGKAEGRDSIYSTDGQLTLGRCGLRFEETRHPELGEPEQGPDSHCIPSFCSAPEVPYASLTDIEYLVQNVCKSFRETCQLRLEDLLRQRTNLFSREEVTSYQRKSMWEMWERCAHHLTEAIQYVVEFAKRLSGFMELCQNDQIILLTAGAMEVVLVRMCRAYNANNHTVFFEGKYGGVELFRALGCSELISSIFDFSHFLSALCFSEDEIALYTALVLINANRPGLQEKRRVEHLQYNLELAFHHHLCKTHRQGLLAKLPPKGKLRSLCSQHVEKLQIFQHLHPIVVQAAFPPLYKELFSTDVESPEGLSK
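Compounds are pin-transferred onto Drosophila Schneider cells expressing a copper-inducible Gal4–ROR gamma transactivation domain fusion. After 1 hr, copper sulfate is added to 700 uM final; luciferase is read 20 hr later.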
Gal4-VP16 FLuc – counter-screen for ROR gamma inhibitors: Gal4-VP16 reporter; Drosophila S2 Gal4-VP16 UAS-luciferase, luminescence, 20 h; Potency, µM (titrated, usually from 53.6 µM), for inactives: at the top dose activity, negative = inhibition, usual class: inhibitors; 3.5% of 310,000 active;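 note: Gal4-VP16 expression switched on by copper sulfate through the metallothionein promoter; % is set by controls: 0 for no effect and ±100 for the full control effect; nearly all actives have a fitted effect of over 50% in size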
MCF10A rereplic – DNA re-replication induction in MCF 10a cells | MCF 10A DNA re-replication, Hoechst nuclear intensity, 48 h | Potency, µM (doses to about 46.1 µM), inactives show at the highest dose activity, positive = re-replication, usual class: activators | 2.9% of 350,000 active | AID 624296; note: % of control where 0% means no effect; nearly all actives have a fitted effect of over 50% in size
SW480 rerep – DNA re-replication induction in SW480 cells. SW480 DNA re-replication, Hoechst DNA content imaging, 48 h. Potency, µM (series often up to 46.1 µM), for inactives: at the top dose re-replication activation, most hits filed as activators. 1.8% of 340,000 active. AID 624297; note: % of control where 0% means no effect; nearly all actives have a fitted effect of over 55% in size
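Image-based read-out: total Hoechst fluorescence of nuclei (405 nm excitation, 500-530 nm emission), with hits raising the fraction of high-intensity nuclei. SW480 colon cells incubated 48 hr with compounds at 37 C.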
KB-3-1 cytotox – kills parental KB-3-1 adenocarcinoma cells; 1.4% of 400,000 active; KB-3-1 viability, CellTiter-Glo ATP luminescence, 72 h; Potency, µM (doses to about 46.1 µM), most hits filed as cytotoxic; note: % is set by controls: 0 for no effect and ±100 for the full control effect; nearly all actives have a fitted effect of over 60% in size
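KB-3-1 cells, DMEM (no phenol red) + 10% FBS; compound by pin transfer, 72 h, 37 °C. Readout: CellTiter-Glo luminescence after 10 min. Data normalized, curve-fitted.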
The depositor's hits bear a star; i = inactive; ? = inconclusive; nt = not tested or not shown; [ ] = dose if it differs, or a comment. Most compounds without a hit are left out; they make up all but 10% or so of the library. Calls come from the whole dose curve; as a rule, active = well fitted curve in the direction sought with a large enough effect; inconclusive = small, poorly fitted or top-dose-only effect, or another doubt; inactive = no such curve, though single readings can be large; an effect the other way counts as inactive or inconclusive. Potency is the fitted concentration of half-maximal effect.

SMILES	KB-V1 MDR tox	RORg inh	Gal4-VP16 FLuc	MCF10A rereplic	SW480 rerep	KB-3-1 cytotox
Nc1nc(N)c2cc([N+](=O)[O-])ccc2n1	i	nt	nt	0%	-1%	?
CCCC(=O)Nc1nnc2n1CCS2	?	nt	nt	nt	nt	i
N/C(=N\N=Cc1ccc2c(c1)OCO2)NN=Cc1ccc2c(c1)OCO2	?	nt	nt	23µM*	?	?
CCCCOc1ccc(C(O)(CC)CCN2CCOCC2)cc1 (centres undefined)	?	-34%	0%	-8%	-3%	i
CCOC(=O)C1=C(O)/C(=C/c2cn(CC(=O)N3CCCC3)c3ccccc23)SC1=Nc1ccccc1	i	?	-9%	8.2µM*	?	15µM*
O=C(O)c1ccc(S(=O)(=O)c2ccc3c(c2)C(=O)N(c2ccccc2[N+](=O)[O-])C3=O)cc1	i	3%	1%	2%	-3%	i
CC1=CC(=O)C=C(C)C1=NOS(=O)(=O)c1ccccc1	?	18µM*	18µM*	7.3µM*	7.3µM*	?
C#CCOC(=O)c1ccccc1C(=O)n1nnc2ccccc21	i	18µM*	?	18%	?	i
CNC(=S)NNC(=O)c1sc2cc(C(F)(F)F)cnc2c1-c1cccnc1	i	18µM*	-2%	?	-4%	i
Cc1ccc(/C(=N/Nc2nc3ccccc3s2)C2=C(O)c3ccccc3C2=O)cc1	i	4.5µM*	?	?	?	?
CC(C)(C)c1ccc(S(=O)(=O)N2CCN(c3nc(-c4ccccc4)nc4ccccc34)CC2)cc1	i	nt	nt	nt	nt	i
O=C(Oc1c(-c2ccccc2)c(=O)n2c3c(cccc13)CC2)c1ccc(F)cc1	i	23%	-9%	26µM*	-6%	i
COc1ccc(N2CCN(C(=O)CSc3ccccc3)CC2)cc1	i	8%	16%	6%	1%	i
O=C1NC(c2ccc(O)cc2)Nc2ccccc21 (centres undefined)	?	20%	1%	12µM*	?	?
Cc1ccc2sc(NC(=O)CSc3nc(C)cc(C)c3C#N)nc2c1	i	0.71µM*	?	5%	2.8µM*	i
CC1=CC2=NC(=O)/C(=C\c3ccc(-c4cccc(Cl)c4)o3)C(=N)N2O1	?	?	-19%	14%	18%	4.1µM*
Cc1cc(SCC(=O)NCc2ccccc2Cl)nc(=O)[nH]1	i	nt	nt	nt	nt	i
CC1(C(=O)NCc2ccc(Cl)cc2)CCN1C(=O)Cc1ccc(Cl)cc1Cl (centres undefined)	i	nt	nt	nt	nt	i
COCC(=O)N(C)C[C@@H]1Oc2cc(-c3ccc(F)cc3)ccc2S(=O)(=O)N([C@H](C)CO)C[C@H]1C	i	nt	nt	nt	nt	i
Cc1ccc(S(=O)(=O)NNC(=O)C(=O)NNc2ccccn2)cc1	i	8.9µM*	-7%	?	8%	?
COc1ccc(-n2nc(C(=O)Nc3ccc(C(C)=O)cc3)nc2-c2ccccc2)cc1	i	nt	nt	nt	nt	?
CCNc1ncc2nc(-c3cc(F)cc(F)c3)c(=O)n(CCC#N)c2n1	nt	-3%	-11%	nt	nt	nt
CCC(=O)O[C@@H](OP(=O)(CCCCc1ccccc1)CC(=O)N1C[C@H](C2CCCCC2)C[C@H]1C(=O)O)C(C)C (some centres undefined)	nt	40%	-11%	15%	1%	nt
Cc1nc2cnc(N3CCN(C)CC3)nc2n(C2CC2)c1=O	nt	-4%	8%	nt	nt	nt
CC(C)n1c(-c2ccccc2F)n[nH]c1=S	i	3.2µM*	11µM*	-22%	2%	i
CCC1CCCCN1C(=O)c1ccc([N+](=O)[O-])o1 (centres undefined)	i	-7%	10%	18µM*	93%	i
Cc1cc2nc(CCN(C(=S)NCC3CCCO3)C3CCCC3)[nH]c2cc1C (centres undefined)	i	13µM*	?	21%	73%	i
Fc1ccc(CNc2ncnc3onc(-c4ccc(F)cc4)c23)cc1	?	nt	nt	nt	nt	i
COc1ccc(C(=O)CN2C(=O)c3ccccc3S2(=O)=O)cc1	i	5.6µM*	?	1%	-10%	i
